Structures are written as SMILES. About 2,100 (3.2%) of roughly 65,000 compounds showed an effect of 50% or more. The median lay at about -52%. Many of the other results were omitted from the sample, so strong results are more common in it than they were.

The source of these data is ChEMBL document CHEMBL4513216, “Probing the Open Global Health Chemical Diversity Library for Multistage-Active Starting Points for Next-Generation Antimalarials” (ACS Infect Dis, 2020).

The test system of this assay is Plasmodium falciparum. Kind of assay: Screen against P. falciparum Asexual Blood Stage (ABS), at 5uM. The conditions noted are these: tested at 5 uM. Format: functional, Dd2.
In the case of `Fc1ccc(CN2CCO[C@H]3[C@H](Oc4ccccn4)CC[C@@H]32)cc1`, the INHIBITION was -29%.
Take `COc1cc(CNCC(C)O)cc(Cl)c1OCc1ccc(C)cc1` (stereo not drawn): the INHIBITION came to 73.9%.
Consider `CN(C)CCNC(=O)C1Cc2nc(-c3ccccc3)sc2N1CC1CC1` (stereo not drawn), for which the INHIBITION is reported as 89.7%.
In the case of `Cc1ncc2c(c1CNC(=O)C1(C)CCCCO1)CCNC2` (stereo not drawn) it was -63.8%; in that of `Cc1nccc([C@@H]2C[C@@H]3CCN(Cc4cccs4)C[C@H]3O2)n1`, -92.1%.
Take `c1cnc(N2CC[C@@H]3CN(Cc4ccncc4)CCO[C@@H]3C2)nc1`: the INHIBITION is on record as -103%.
On to `CN(C)c1nc2c(c(NCc3cc(O)ncn3)n1)CCCC2`, for which the INHIBITION is 89.4%.
Under `COC(=O)C(C)(C)NC(=O)c1cnc(Cc2ccc(F)cc2)s1` stands 75.4%; under `CNC(=O)CN1CCOCC12CCN(Cc1ccncc1)CC2`, -20.5%.
Under `CCOc1cccc(CNC(C)c2ccc(-n3ccnc3)cc2)c1O` (stereo not drawn) stands 75%; under `Cc1nc[nH]c1CN(C)CC1CCCN(CCc2ccc(Cl)cc2)C1` (stereo not drawn), 82.9%; under `CC(NC1(CNS(=O)(=O)N(C)C)CCCC1)c1ccccc1` (stereo not drawn), 78.7%.
In the case of `CCN(CC)Cc1ccccc1NC(=O)N(C)Cc1ccccc1O` it was 85%.
In the case of `Cn1cc(C2=CCN(CCC(=O)NCc3ccc(Cl)cc3)CC2)cn1`, the INHIBITION was determined as 5%.
As to `O=C(CN1CCCC(c2ccn[nH]2)C1)Nc1nncs1` (stereo not drawn), the INHIBITION is given as 89.1%.
For `O=C(CCc1ccsc1)N1CCC(C(=O)O)(c2ccccc2)CC1`, the INHIBITION is -103%.
In the case of `c1ccc(-c2nnc(CNC3CCCN(c4cccnn4)C3)o2)cc1` (stereo not drawn) it was 75.8%; in that of `CN(c1ncnc2ccccc12)C1CCCN(c2cccnn2)C1` (stereo not drawn), 74.4%.
As for `COCCN1CCN(S(=O)(=O)C2CC2)Cc2ccc(C)nc21`, the INHIBITION is reported as -12%.
For `O=C(c1ccno1)N1CC[C@@H]2CN(C3CCOCC3)CCO[C@@H]2C1`, the INHIBITION is recorded as -25%.
In the case of `CN1C[C@H](NC(=O)c2cscn2)[C@@H]2OCCC[C@@H]21` it was -18.5%; in that of `CN1CCN(Cc2cccnc2)Cc2cccnc21`, -65.7%; in that of `COc1ccc(C2SCC(=O)Nc3ccsc32)cc1OC` (stereo not drawn), -6.6%.
As to `COc1ncccc1CN1CC[C@H]2O[C@H](c3nnc(C)o3)CC[C@H]21`, the INHIBITION is on record as -73.1%.
With `C1CCC(c2nc3c(c(N4CCN5CCCC5C4)n2)CCNCC3)C1` (stereo not drawn), the INHIBITION was found to be 77.4%.
As for `CN(C)CCN(CC1CCCO1)C(=O)Cc1cn2ccccc2n1` (stereo not drawn), the INHIBITION is -90.1%.
Turning to `CN1CC[C@H]2[C@H](C[C@@H](CN3CCCC3)N2c2nccs2)C1`, the INHIBITION amounted to 73.7%.
On to `CN(C)CCN1CCN(Cc2ccco2)Cc2cccnc21`, for which the INHIBITION came out at 11.9%.
Under `Cc1oncc1C(=O)N[C@@H]1CN(CC2CC2)C[C@@H]2CCCO[C@@H]21` stands -164%.
Consider `Cc1cccc(N2CCC(NC(C)c3cccs3)CC2)n1` (stereo not drawn), for which the INHIBITION is recorded as -22.7%.
In the case of `O=C(Cc1ccsc1)N1C[C@@H]2OCCN(CC3CCCO3)[C@@H]2C1` (stereo partly drawn) it was -85.3%; in that of `COCCN1C[C@@H]2COC[C@@H](CC(=O)NCc3cccnc3)[C@@H]2C1`, -108%.
Consider `CCNC(=O)CN1CCSC2(CCCCC2)C1`, for which the INHIBITION is on record as -49.4%.
Under `O=C1NCC2(CCCN(Cc3cccnc3)C2)Oc2ccccc21` (stereo not drawn) stands -134%; under `COc1cc(CNCC(O)c2ccc(F)cc2F)cc2c1OCO2` (stereo not drawn), 85.5%.
Under `Cc1n[nH]c2c1C(c1ccncc1)SCC(=O)N2` (stereo not drawn) stands -28%; under `Cc1nc(CN2CC[C@H]3C[C@H](c4ccncn4)O[C@@H]3C2)cs1`, -62.5%.
Consider `O=C1Nc2ccccc2C12CCCN(Cc1ccncc1)C2` (stereo not drawn), for which the INHIBITION was -78.5%.
Under `N[C@@H]1CCC[C@@H](Oc2ccc(F)cc2Oc2ccccc2)[C@@H]1O` stands 77.4%.
In the case of `c1cnc(NC[C@H]2OC[C@@H]3CCN(Cc4ccsc4)C[C@@H]32)nc1` it was -30.5%; in that of `CNc1ncccc1C(=O)N1CCC2(CCN(C)C2)CC1`, -89.3%.
As for `Cc1n[nH]c2c1C(c1ccc3c(c1)OCO3)SCC(=O)N2` (stereo not drawn), the INHIBITION was -22%.
Under `CCc1noc(C(C)N2CCNCC2)n1` (stereo not drawn) stands -31.4%; under `CCC(C)(C)n1nnnc1C(c1cccs1)N1CCc2ccccc2C1` (stereo not drawn), 73.9%.
Under `NCC1CCN(C2CCN(c3ccc(-c4ccco4)cc3)CC2)C1` (stereo not drawn) stands 91%.
Turning to `CCN1CCCC12CCCN(c1ncccn1)C2` (stereo not drawn), the INHIBITION stood at -31.8%.
Under `CN(C)CCNC(=O)c1ccn(-c2ccc3ccccn23)n1` stands 84%; under `COCCN1CCN(Cc2cccnc2)[C@H]2CS(=O)(=O)C[C@H]21`, -9.43%; under `COCCN1C[C@@H]2[C@@H](OC)CCN(C(=O)Cc3ccccc3)[C@@H]2C1`, -25%.
Regarding `Cn1cccc1C(=O)N1C[C@H]2CN(Cc3cccnc3)C[C@H]2C1`, the INHIBITION is reported as 31.3%.
Take `Cn1cc(CN2CCCC3(CCN(c4cccnc4)C3=O)C2)cn1` (stereo not drawn): the INHIBITION is reported as -131%.
As to `Cc1nccc([C@H]2C[C@@H]3CCN(Cc4ccco4)C[C@H]3O2)n1`, the INHIBITION was -9.96%.
Turning to `CCc1noc(CN2CCOC3(CCCC3)C2)n1`, the INHIBITION is -159%.
